Experimental findings from PubChem BioAssay (NCATS) are described below.

Inconclusive results are not listed. Calls of active or inactive are those of the source. Calls follow the shape of the dose curve; as a rule, active = well fitted cell-killing curve with a large enough effect; inconclusive = small, poorly fitted or top-dose-only effect; inactive = no such curve, though single readings can be large or run the other way.

A short description of the experiment: qHTS of pediatric cancer cell lines to identify multiple opportunities for drug repurposing: Primary screen for SJ-GBM2 cells (AID 1347091).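 Also: plate controls were DMSO neutral control for no effect and bortezomib for full effect.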 The settings on record: SJ-GBM2 viability, CellTiter-Glo luminescence, 48 h; series mostly up to 46 µM; activity change, negative = cytotoxic: at the top concentration. The method in brief:
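Cell viability, CellTiter-Glo luminescence; 500-1,000 cells/well, 8- or 11-point titration, 48 h compound exposure at 37 degrees C, 5% CO2. Controls: DMSO neutral, bortezomib 2.3 µM final as positive.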
A general note: In qHTS, concentration-response curves come from the screen itself.
For `CC(=O)O[C@]1(C(C)=O)CC[C@H]2[C@@H]3C=C(Cl)C4=CC(=O)CC[C@]4(C)[C@H]3CC[C@@]21C`, the “activity change, negative = cytotoxic” value was -10.3% (inactive).

In the case of `N=C(N)N1CCc2ccccc2C1`, the activity change, negative = cytotoxic is 1.07% [at 4.84 µM] (inactive).

With `O=C(NC1CCN(CCc2c[nH]c3ccccc23)CC1)c1ccccc1`, the “activity change, negative = cytotoxic” value is -0.526% (inactive).

Turning to `OC(C#CCN1CCCC1)(c1ccccc1)c1ccccc1`, the “activity change, negative = cytotoxic” value is 0.166% (inactive).

`CC(=O)Nc1ccc(OCC(O)CNC(C)C)cc1` (configuration not stated): the “activity change, negative = cytotoxic” value was 16.3% (inactive).

`CCCc1ncc(C[n+]2ccccc2C)c(N)n1`: the “activity change, negative = cytotoxic” value is 22.5% (inactive).

`COc1cc(N)c(Cl)cc1C(=O)NC1CCN(Cc2ccccc2)CC1`: the “activity change, negative = cytotoxic” value was 0.627% (inactive).

Consider `CCN(CC)CCOC(=O)C1(c2ccccc2)CCCC1`, for which the “activity change, negative = cytotoxic” value is 12.6% (inactive).

For the molecule `CCCCc1cc2ccccc2c(OCCN(C)C)n1`, the “activity change, negative = cytotoxic” value was -13.6% (inactive).

Consider `C#C[C@]1(O)CC[C@H]2[C@@H]3[C@H](C)CC4=C(CCC(=O)C4)[C@H]3CC[C@@]21C`, for which the “activity change, negative = cytotoxic” value was -3.54% (inactive).

For the molecule `CCN(CC)CCOC(=O)C(Cc1cccc2ccccc12)CC1CCCO1` (configuration not stated), the “activity change, negative = cytotoxic” value was -10.7% (inactive).

Take `N#CCC(=O)NN`: the “activity change, negative = cytotoxic” value was 22.5% (inactive).

As to `CC(C)(C)CC(C)(C)c1ccc(O)c(-n2nc3ccccc3n2)c1`, the “activity change, negative = cytotoxic” value was -6.88% (inactive).

Take `CCN1CCCC(OC(=O)C(c2ccccc2)c2ccccc2)C1` (configuration not stated): the “activity change, negative = cytotoxic” value is 10.9% (inactive).

As for `CO[C@H]1C=CO[C@@]2(C)Oc3c(C)c(O)c4c(O)c(c(/C=N/N5CCN(C)CC5)c(O)c4c3C2=O)NC(=O)/C(C)=C\C=C[C@H](C)[C@H](O)[C@@H](C)[C@@H](O)[C@@H](C)[C@H](OC(C)=O)[C@@H]1C`, the “activity change, negative = cytotoxic” value is -13.6% (inactive).

For `Cc1cccc(C)c1NC(=O)CN1CCCCCC1`, the “activity change, negative = cytotoxic” value was 14.9% (inactive).

On to `Cn1c(=O)c2[nH]c(Br)nc2n(C)c1=O`, for which the “activity change, negative = cytotoxic” value was 1.36% (inactive).
